This is a sample that favours compounds with a hit; in the whole collection about 2.3% have one here.
Tau FP inhib – qHTS for Inhibitors of Tau Fibril Formation, Fluorescence Polarization; Microtubule-associated protein tau (Homo sapiens), P10636; K18 P301L tau heparin fibrillization, Alexa594 FP, 6 h; Potency, µM (titrated, usually from 57.7 µM), for inactives: at the highest dose activity, negative = inhibition, most hits filed as inhibitors; actives 0.39% (n = 280,000); AID 1468, 2008; further: potency means the concentration at half of the fitted maximal effect; nearly all actives have a fitted effect of over 55% in size
Target sequence (P10636 561-689 P618L limits assumed): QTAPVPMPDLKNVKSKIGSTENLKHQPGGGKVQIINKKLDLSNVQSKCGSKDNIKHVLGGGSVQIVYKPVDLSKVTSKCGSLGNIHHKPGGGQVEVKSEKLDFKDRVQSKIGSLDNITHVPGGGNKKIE
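K18 P301L tau (15 uM unlabeled/0.24 uM Alexa 594-labeled, final) + compound + heparin 20 uM final; 100 mM NaOAc pH 7; 6 hr 37 C; ThT 30 uM final added, 1 hr RT; FP ex 555/em 632 nm.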
FBPA coupling cs – qHTS Assay for Inhibitors of Fructose-1,6-bisphosphate Aldolase from Giardia Lamblia: Coupling assay counterscreen | AID 2472, 2010 | coupling enzyme system counterscreen, AmpLite Red fluorescence | actives 0.67% (n = 290,000) | activity change, negative = inhibition, % at 58.2 µM, hits read low; in the data active means activity change below about -30%
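Compounds tested against the coupling enzymes alone at 57.5 uM final; readout was AmpLite Red fluorescence (525/598 nm) after 20 min at RT.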
Tau fluor cs – Counterscreen qHTS for Inhibitors of Tau Fibril Formation, Fluorescence Polarization. tau K18 P301L Alexa594 fluorescence, heparin fibrillization. Potency, µM (top dose mostly 57.7 µM), for inactives: at the highest dose activity change, negative = decrease. actives 0.93% (n = 280,000); further: potency means the concentration at half of the fitted maximal effect; nearly all actives have a fitted effect of over 55% in size
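Human K18 P301L tau (15 uM unlabeled plus 0.24 uM Alexa 594-labeled, final) in 100 mM sodium acetate pH 7 was mixed with compound and 20 uM heparin and incubated 6 hr at 37 C.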
USP1-UAF1 inh – Inhibitors of USP1/UAF1: Primary Screen; Ubiquitin carboxyl-terminal hydrolase 1 (Homo sapiens), O94782; recombinant USP1/UAF1, Ub-Rhodamine cleavage fluorescence; Potency, µM (series often up to 57.1 µM), for inactives: top-dose activity change, negative = inhibition, hits mostly inhibitors; actives 0.23% (n = 390,000); further: potency means the concentration at half of the fitted maximal effect; nearly all actives have a fitted effect of over 60% in size
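In this screen, compounds sit with the deubiquitinase complex (1nM) for 15 min at room temperature before Ub-Rho is added at 150nM final. Fluorescence rise is then followed for 6 reads every 60 seconds.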
Tau ThT inhib – qHTS for Inhibitors of Tau Fibril Formation, Thioflavin T Binding; recombinant tau K18 P301L (four-repeat tau fragment), heparin-induced fibrillization, ThT fluorescence; Potency, µM (series often up to 57.4 µM), for inactives: top-dose activity, negative = inhibition, most hits filed as inhibitors; actives 2.1% (n = 270,000); AID 1460, 2008; further: potency means the concentration at half of the fitted maximal effect; nearly all actives have a fitted effect of over 55% in size
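Heparin-induced fibrillization of the P301L-mutant K18 repeat-domain fragment of human tau was followed by ThT binding in quantitative high-throughput format.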
* = called active by the depositor; ? = inconclusive; . = no result given; ! = repeats disagree; [ ] = remark or other dose. Unless noted, the call rests on the fitted dose curve; in most records, active means well fitted curve in the direction sought with a large enough effect; inconclusive means small, poorly fitted or top-dose-only effect, or another doubt; inactive means no such curve, though single readings can be large; an effect the other way counts as inactive or inconclusive. On the % scale 0 is the no-effect control and ±100 the full control effect.

SMILES | Tau FP inhib | FBPA coupling cs | Tau fluor cs | USP1-UAF1 inh | Tau ThT inhib
Cc1ccc(-n2nc(C)c3c2OC(N)=C(C#N)C3c2ccc(C)o2)cc1 (stereo not drawn) | ? | -17 | ? | ? | 5µM*
COCCNC(=O)c1ccc(-c2nc(CN3CCc4ccccc43)c(C)o2)cc1 | 8% | . | -17% | -32% | -7%
O=C(Nc1ccc(N2CCCC2)cc1)C(Cl)c1ccccc1 (stereo not drawn) | 32µM* | -12 | ? | -23% | 25µM*
Oc1ccccc1/C=N/Nc1cc(N2CCCC2)nc(N2CCCC2)n1 | -5% | -18 | ? | 25µM* | ?
CC(/C=N/NC(=O)c1ccncc1)=C\c1ccc(C(C)C)cc1 | ? | 2 | -21% | -12% | 20µM*
CCN=c1scc(C)n1/N=C/c1ccc(O)c(O)c1O | 22µM* | -37* | ? | -20% | 11µM*
CC1(C)CC(=O)c2cc(C(=O)Nc3ccccc3Cl)c(=O)n(-c3ccc(Cl)cc3)c2C1 | -3% | . | -3% | -25% | -1%
O=[N+]([O-])c1ccc(COc2ccc(-c3[nH]ncc3-c3ccccc3)c(O)c2)cc1 | ? | 5 | ? | -13% | -6%
CCOc1cc(/C=C2\C(=O)N(Cc3ccc(C)cc3)C(C)=C2C(=O)OC)ccc1O | ? | -11 | ? | -9% | 25µM*
O=C(CCc1ccccc1)NC1CC(=O)N(c2ccccc2)C1 (stereo not drawn) | 7% | . | -3% | -17% | -8%
COc1cc(C=Nc2cccc(C)c2)c(O)c([N+](=O)[O-])c1 | -4% | -9 | -6% | ? | 7.9µM*
CSc1nncc(/C(C)=N\Nc2ccccc2C)n1 | -20% | 3 | -16% | ? | 0.89µM*
c1coc(-c2nc(-c3ccco3)c(-c3ccco3)nc2-c2ccco2)c1 | 11µM* | -14 | ? | ? | 7.9µM*
CC[n+]1c(/C=C2\Sc3ccccc3N2C)ccc2cccc(C)c21 | ? | 6 | 28% | -15% | 20µM*
O=C(Nc1ccc2c(c1)OCCO2)c1cccc(Cl)c1 | . | -4 | . | -12% | .
CCc1ccc(NC(=O)CSc2nc3c(sc4ccccc43)c(=O)n2CCCOC)cc1 | -13% | . | 6% | -10% | 12%
CCOc1ccc2c(c1)C(=O)c1cc(OCC(=O)O)ccc1-2 | -6% | -12 | -27% | -11% | 11µM*
Cc1ccc2c(c1)N(C(=O)Nc1cccc(C)c1C)CCO2 | ? | . | -2% | 1% | 9%
Cc1ccc(CNC(=O)C2CCN(C(=O)c3ccc(-n4ccc5ccccc54)s3)CC2)cc1 | -8% | . | -3% | -19% | -1%
O=c1cc(-c2ccccc2Cl)oc2cc(O)cc(O)c12 | -1% | 5 | -5% | ? | 4%
COc1ccc(NC(=O)/C(Cl)=C(/Cl)S(=O)Cc2ccccc2Cl)cn1 (stereo not drawn) | ? | 0 | -11% | ? | 8.9µM*
Cc1ccc(N2CCN(C(=O)c3cn(C)c4ccc(S(=O)(=O)N(C)C5CCCCC5)cc4c3=O)CC2C)cc1 (stereo not drawn) | -3% | . | -7% | ? | -4%
COc1cc(OC)cc(-c2nc3nc(C)c(CCC(=O)Nc4ccc(C)c(C)c4)c(C)n3n2)c1 | 3% | . | -20% | -16% | ?
O=C(CCCCCn1c(=O)[nH]c2ccccc2c1=O)N1CCN(c2ccc(Cl)cc2)CC1 | 6% | . | -25% | -21% | ?
CN1C(=O)c2c(sc3c2CCCC3)NC1c1ccccc1O (stereo not drawn) | -11% | -7 | ? | . | ?
SMILES | Tau FP inhib | FBPA coupling cs | Tau fluor cs | USP1-UAF1 inh | Tau ThT inhib
O=c1c2ccccc2nc(/C=C/c2c[nH]c3ccccc23)n1CCO | ? | -2 | 20µM*[quencher] | -8% | ?
Cc1ccc(O)c(C2=NCCNC(C(F)(F)F)=C2)c1 | 2% | 5 | -12% | -4% | -21%
Cc1ccc2nc(-c3ccc(NS(=O)(=O)c4ccc(F)c(F)c4)cc3)sc2c1 | ? | 1 | 10µM*[quencher] | -12% | ?
COc1ccc(N=Nc2c(N)n[nH]c2N)cc1 | 1% | 2 | -29% | ? | 14µM*
Cc1ccccc1CNC(=O)c1ccc2c(c1)c(C)c(C)n2C | 10% | . | -22% | -20% | -16%
Cc1ccc(Nc2c(-c3c[nH]c4ccccc34)nc3ccccn23)cc1 | -4% | . | 8.9µM*[quencher] | ? | ?
CCN(CC)c1ccc(NC(=O)c2ccc3c(c2)c(C)c(C)n3C)cc1 | 12% | 0 | ? | -24% | 4µM*
CC(=O)OCC(CO)OC(C)=O (stereo not drawn) (tested in a mixture with another compound) | . | 1 | . | . | .
CCOc1ccc(NC(=O)CSc2nccn(-c3ccc4c(c3)OCCO4)c2=O)cc1 | . | . | . | -21% | .
Cc1ccc(S(=O)(=O)c2nc(Nc3ccccc3)sc2Cl)cc1 | ? | 1 | 14µM*[quencher] | -20% | -1%
Cc1ccc(Nc2nc(-c3sc(NC(=O)c4ccco4)nc3C)cs2)cc1 | 12% | -4 | ? | -20% | 4µM*
Cn1cc(Cl)c(C(=O)Nc2nc3ccccc3s2)n1 | 10% | 0 | -3% | ? | -1%
Cc1ccc(-n2ncc3c(Nc4ccc5c(c4)OCCO5)ncnc32)cc1Cl | -15% | . | ? | -8% | ?
COCc1cc(C)nc2sc3c(=O)n(-c4cc(C)ccc4C)nnc3c12 | 5% | . | 0% | 19% | -1%
COc1cc(C=C2C(=O)c3ccccc3C2=O)ccc1O | -5% | -7 | -18% | -6% | ?
CC(C)CN(CC(C)C)C(=O)C1CCCN(S(=O)(=O)c2ccc3c(c2)oc(=O)n3C)C1 (stereo not drawn) | -1% | . | -16% | -33% | 3%
COC(=O)C1=C(O)/C(=C\c2ccc(CNS(=O)(=O)c3ccccc3)o2)N=C1C | ? | -9 | ? | -26% | 14µM*
CCCOc1ccc(C2C(=O)N(C3CCC(C)CC3)CC(=O)N2CCc2ccccc2)cc1OC (stereo not drawn) | 11% | . | 17% | -11% | 1%
Cc1ccc(-n2c(=O)c3ccc(C(=O)NCc4ccccc4Cl)cc3n(CC(=O)Nc3cccc(F)c3)c2=O)cc1 | 16µM* | . | ? | -8% | 7%
CCOC(=O)c1c(NC(=O)Nc2ccc(Cl)cc2)sc(C)c1C | 3% | -2 | -23% | -20% | -5%
O=C1C(O)=C(O)C(=O)C(O)=C1O | ? | -15 | -22% | . | 13µM*
COc1ccc2c(c1)SCCC2=O | 11% | 2 | -1% | -10% | -5%
C[C@H]1C(c2cccc(Cl)c2)=NN(c2ccccc2)[C@@H]1CO | 10%[81.3 µM] | 2 | 16µM*[quencher] | . | ?
Cn1ncc([N+](=O)[O-])c1C(=O)N/N=C/c1cccc([N+](=O)[O-])c1 | 13% | -35* | -2% | 1% | -6%

Screening results (PubChem BioAssay)
